Drawing on article PMC11006913, this text covers binding signal for 15 sequences.

Holding throughout (test): PBM; 200 nM protein, PBS
Holding throughout (conditions): dsDNA, one strand shown

The target of test [1] is CRX (Homo sapiens, UniProt O43186 26-111).
Test [2] has as its target CRX (Homo sapiens, UniProt O43186 26-111, E42D).
Another test has as its target PITX2 (Homo sapiens, UniProt Q99697 72-157).
In test [3] the target is CRX (Homo sapiens, UniProt O43186 26-111, R41L).
The target of test [4] is ALX1 (Homo sapiens, UniProt Q15699 118-204, L144V).
Test [5] addresses ALX1 (Homo sapiens, UniProt Q15699 118-204, L144R).
Test [6] concerns the target ALX1 (Homo sapiens, UniProt Q15699 118-204).
The target of test [7] is ALX3 (Homo sapiens, UniProt O95076 139-225, N203Q).
Test [8] addresses ALX3 (Homo sapiens, UniProt O95076 139-225).
The target of test [9] is ALX3 (Homo sapiens, UniProt O95076 139-225, L168Q).
Test [10] addresses ALX3 (Homo sapiens, UniProt O95076 139-225, L168V).
The target of test [11] is ALX3 (Homo sapiens, UniProt O95076 139-225, N203S).
Chain of ALX3 (Homo sapiens, UniProt O95076 139-225, N203S) (O95076 139-225 N203S): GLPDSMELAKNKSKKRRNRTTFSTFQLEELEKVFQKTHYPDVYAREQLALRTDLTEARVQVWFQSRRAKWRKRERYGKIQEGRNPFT

Chain of CRX (Homo sapiens, UniProt O43186 26-111) (O43186 26-111): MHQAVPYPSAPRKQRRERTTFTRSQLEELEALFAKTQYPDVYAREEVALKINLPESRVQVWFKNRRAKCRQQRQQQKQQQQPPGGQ
Chain of CRX (Homo sapiens, UniProt O43186 26-111, R41L) (O43186 26-111 R41L): as the sequence (O43186 26-111) above, with R16L counted along it
Chain of CRX (Homo sapiens, UniProt O43186 26-111, E42D) (O43186 26-111 E42D): as the sequence (O43186 26-111) above, with E17D counted along it
Chain of ALX1 (Homo sapiens, UniProt Q15699 118-204, L144R) (Q15699 118-204 L144R): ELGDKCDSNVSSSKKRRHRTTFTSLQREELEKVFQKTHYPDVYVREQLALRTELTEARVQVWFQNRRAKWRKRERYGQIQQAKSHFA
Chain of ALX3 (Homo sapiens, UniProt O95076 139-225, L168Q) (O95076 139-225 L168Q): as the sequence (O95076 139-225 N203S) above, with L30Q, S65N counted along it
Chain of ALX3 (Homo sapiens, UniProt O95076 139-225, N203Q) (O95076 139-225 N203Q): as the sequence (O95076 139-225 N203S) above, with S65Q counted along it
Chain of ALX1 (Homo sapiens, UniProt Q15699 118-204) (Q15699 118-204): as the sequence (Q15699 118-204 L144R) above, with R27L counted along it
Chain of ALX3 (Homo sapiens, UniProt O95076 139-225) (O95076 139-225): as the sequence (O95076 139-225 N203S) above, with S65N counted along it
Chain of ALX3 (Homo sapiens, UniProt O95076 139-225, L168V) (O95076 139-225 L168V): as the sequence (O95076 139-225 N203S) above, with L30V, S65N counted along it
Chain of ALX1 (Homo sapiens, UniProt Q15699 118-204, L144V) (Q15699 118-204 L144V): as the sequence (Q15699 118-204 L144R) above, with R27V counted along it

For the sequence GCGGATTA, the binding signal with CRX [1] is 13.6 upbm affinity estimate (log intensity, higher = more binding, comparable within an allelic series); with CRX [2] it was 13.7 upbm affinity estimate (log intensity, higher = more binding, comparable within an allelic series); in the test with PITX2, 13.3 upbm affinity estimate (log intensity, higher = more binding, comparable within an allelic series); in the test with CRX [3], 13.6 upbm affinity estimate (log intensity, higher = more binding, comparable within an allelic series).

Consider AGTTTATC, for which the binding signal is 10.5 upbm affinity estimate (log intensity, higher = more binding, comparable within an allelic series) in the test with CRX [1]; 10.3 upbm affinity estimate (log intensity, higher = more binding, comparable within an allelic series) in the test with CRX [2]; 7.91 upbm affinity estimate (log intensity, higher = more binding, comparable within an allelic series) with ALX1 [4]; 8.01 upbm affinity estimate (log intensity, higher = more binding, comparable within an allelic series) with ALX1 [5]; 10.2 upbm affinity estimate (log intensity, higher = more binding, comparable within an allelic series) with CRX [3]; 8.04 upbm affinity estimate (log intensity, higher = more binding, comparable within an allelic series) with ALX1 [6].

GAGACTGC: the binding signal is 8.28 upbm affinity estimate (log intensity, higher = more binding, comparable within an allelic series) with CRX [1]; 8.22 upbm affinity estimate (log intensity, higher = more binding, comparable within an allelic series) in the test with CRX [2]; 7.74 upbm affinity estimate (log intensity, higher = more binding, comparable within an allelic series) with ALX3 [7]; 7.6 upbm affinity estimate (log intensity, higher = more binding, comparable within an allelic series) with ALX3 [8]; 7.71 upbm affinity estimate (log intensity, higher = more binding, comparable within an allelic series) with ALX3 [9]; 7.72 upbm affinity estimate (log intensity, higher = more binding, comparable within an allelic series) with ALX3 [10]. In addition, the binding signal was 8.35 upbm affinity estimate (log intensity, higher = more binding, comparable within an allelic series) with CRX [3] and 7.73 upbm affinity estimate (log intensity, higher = more binding, comparable within an allelic series) in the test with ALX3 [11].

Regarding CTGGATTA, the binding signal in the test with CRX [1] is 13.1 upbm affinity estimate (log intensity, higher = more binding, comparable within an allelic series); in the test with CRX [2] it was 13.1 upbm affinity estimate (log intensity, higher = more binding, comparable within an allelic series); with PITX2 it was 13 upbm affinity estimate (log intensity, higher = more binding, comparable within an allelic series); in the test with CRX [3] it was 12.9 upbm affinity estimate (log intensity, higher = more binding, comparable within an allelic series).

With CCTCTGAC, the binding signal with CRX [1] was 7.95 upbm affinity estimate (log intensity, higher = more binding, comparable within an allelic series); with CRX [2], 8.28 upbm affinity estimate (log intensity, higher = more binding, comparable within an allelic series); with PITX2, 7.92 upbm affinity estimate (log intensity, higher = more binding, comparable within an allelic series); in the test with CRX [3] it was 8.19 upbm affinity estimate (log intensity, higher = more binding, comparable within an allelic series).

On to CTAATCCA, for which the binding signal in the test with CRX [1] is 13.3 upbm affinity estimate (log intensity, higher = more binding, comparable within an allelic series); with CRX [2], 13.3 upbm affinity estimate (log intensity, higher = more binding, comparable within an allelic series); with PITX2, 13.2 upbm affinity estimate (log intensity, higher = more binding, comparable within an allelic series); with CRX [3], 13 upbm affinity estimate (log intensity, higher = more binding, comparable within an allelic series).

For AGGATTAT, the binding signal with CRX [1] was 13.4 upbm affinity estimate (log intensity, higher = more binding, comparable within an allelic series); with CRX [2], 13.5 upbm affinity estimate (log intensity, higher = more binding, comparable within an allelic series); with PITX2, 13.2 upbm affinity estimate (log intensity, higher = more binding, comparable within an allelic series); in the test with CRX [3], 13.5 upbm affinity estimate (log intensity, higher = more binding, comparable within an allelic series).

Turning to GGATTAGA, the binding signal in the test with CRX [1] was 13.3 upbm affinity estimate (log intensity, higher = more binding, comparable within an allelic series); in the test with CRX [2] it was 13.2 upbm affinity estimate (log intensity, higher = more binding, comparable within an allelic series); with PITX2, 13.1 upbm affinity estimate (log intensity, higher = more binding, comparable within an allelic series); in the test with CRX [3], 13.1 upbm affinity estimate (log intensity, higher = more binding, comparable within an allelic series).

In the case of TAATCCTA, the binding signal in the test with CRX [1] is 13.4 upbm affinity estimate (log intensity, higher = more binding, comparable within an allelic series); in the test with CRX [2], 13.4 upbm affinity estimate (log intensity, higher = more binding, comparable within an allelic series); in the test with PITX2, 13.2 upbm affinity estimate (log intensity, higher = more binding, comparable within an allelic series); with CRX [3] it was 13.3 upbm affinity estimate (log intensity, higher = more binding, comparable within an allelic series).

GAAGATTA: the binding signal was 12.8 upbm affinity estimate (log intensity, higher = more binding, comparable within an allelic series) with CRX [1]; 12.8 upbm affinity estimate (log intensity, higher = more binding, comparable within an allelic series) in the test with CRX [2]; 12.4 upbm affinity estimate (log intensity, higher = more binding, comparable within an allelic series) in the test with PITX2; 12.5 upbm affinity estimate (log intensity, higher = more binding, comparable within an allelic series) in the test with CRX [3].

As to GGGGATTA, the binding signal in the test with CRX [1] was 13.7 upbm affinity estimate (log intensity, higher = more binding, comparable within an allelic series); with CRX [2], 13.8 upbm affinity estimate (log intensity, higher = more binding, comparable within an allelic series); with PITX2 it was 13.5 upbm affinity estimate (log intensity, higher = more binding, comparable within an allelic series); with CRX [3], 13.8 upbm affinity estimate (log intensity, higher = more binding, comparable within an allelic series).

For the sequence GATTAAGC, the binding signal was 13.1 upbm affinity estimate (log intensity, higher = more binding, comparable within an allelic series) in the test with CRX [1]; 13.1 upbm affinity estimate (log intensity, higher = more binding, comparable within an allelic series) with CRX [2]; 12.7 upbm affinity estimate (log intensity, higher = more binding, comparable within an allelic series) with PITX2; 12.6 upbm affinity estimate (log intensity, higher = more binding, comparable within an allelic series) with CRX [3].

Take CAGGATTA: the binding signal in the test with CRX [1] is 13.1 upbm affinity estimate (log intensity, higher = more binding, comparable within an allelic series); with CRX [2] it was 13.2 upbm affinity estimate (log intensity, higher = more binding, comparable within an allelic series); in the test with PITX2, 12.9 upbm affinity estimate (log intensity, higher = more binding, comparable within an allelic series); with CRX [3] it was 13 upbm affinity estimate (log intensity, higher = more binding, comparable within an allelic series).

With GAGATTAA, the binding signal with CRX [1] is 13.1 upbm affinity estimate (log intensity, higher = more binding, comparable within an allelic series); with CRX [2], 13.1 upbm affinity estimate (log intensity, higher = more binding, comparable within an allelic series); with PITX2, 12.8 upbm affinity estimate (log intensity, higher = more binding, comparable within an allelic series); in the test with CRX [3], 12.8 upbm affinity estimate (log intensity, higher = more binding, comparable within an allelic series).

Turning to CGTAATCC, the binding signal in the test with CRX [1] was 13.2 upbm affinity estimate (log intensity, higher = more binding, comparable within an allelic series); with CRX [2], 13.2 upbm affinity estimate (log intensity, higher = more binding, comparable within an allelic series); with PITX2, 13 upbm affinity estimate (log intensity, higher = more binding, comparable within an allelic series); with CRX [3], 13.2 upbm affinity estimate (log intensity, higher = more binding, comparable within an allelic series).
